# WRN helicase inh: qHTS for Inhibitors of WRN Helicase. actives 0.46% (n = 360,000). Bifunctional 3'-5' exonuclease/ATP-dependent helicase WRN (Homo sapiens), Q14191. Potency, µM (series often up to 114 µM), for inactives: at the highest dose activity change, negative = inhibition, actives largely listed as inhibitors. WRN helicase unwinding, fluorescent forked duplex, kinetic; further: on the % scale 0 is the no-effect control and ±100 the full control effect; nearly all actives have a fitted effect of over 55% in size
#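 Kinetic red-fluorescence monitoring (525/598 nm) tracks WRN helicase activity after 100 nM fluorophore-quencher forked duplex and 2 mM ATP are added to 20 nM enzyme pretreated 15 min at room temperature with compound.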
# POLI inh: qHTS for Inhibitors of Polymerase Iota. DNA polymerase iota (Homo sapiens), Q9UNA4. Pol iota fluorescent replication assay, 10 min. Potency, µM (series often up to 115 µM), inactives show top-dose activity, negative = inhibition, usual class: inhibitors. actives 1% (n = 390,000). AID 588590, 2011
#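 Pol iota at 10 nM preincubated 15 min with compounds at room temperature; reaction started with fluorescent substrate, 50 nM final. Fluorescence read kinetically at 0 and 10 min; buffer-only wells as negative control.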
# POLB inh: qHTS Assay for Inhibitors of DNA Polymerase Beta. actives 1.3% (n = 340,000). Potency, µM (top dose mostly 114 µM), inactives show at the highest dose activity change, negative = inhibition, actives largely listed as inhibitors. AID 485314, 2010. Pol beta primer extension/strand displacement, fluorescence kinetic; further: on the % scale 0 is the no-effect control and ±100 the full control effect
#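 Reaction started by 50 nM substrate onto compound-treated Pol beta (10 nM, 15 min preincubation, room temperature); plates read at 0 min and 10 min. Normalized concentration-effect data fitted by four-parameter Hill equation.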
# Pol kappa inh-1: qHTS for Inhibitors of Polymerase Kappa; purified Pol kappa, fluorescent DNA synthesis assay, 10 min; Potency, µM (series often up to 107 µM), inactives show at the top dose activity, negative = inhibition, actives largely listed as inhibitors; actives 0.53% (n = 400,000); AID 588579, 2011; DNA polymerase kappa (Homo sapiens), Q9UBT6; further: on the % scale 0 is the no-effect control and ±100 the full control effect
#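 Here, compound and 10 nM enzyme are combined for 15 min at room temperature; adding 50 nM substrate (final) starts DNA synthesis, tracked by fluorescence at 0 and 10 min against buffer-only wells.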
# Pol eta inh-1: qHTS for Inhibitors of Polymerase Eta. DNA polymerase eta (Homo sapiens), Q9Y253. recombinant Pol eta, fluorescent DNA replication assay. Potency, µM (titrated, usually from 114 µM), inactives show at the highest dose activity change, negative = inhibition, hits mostly inhibitors. actives 1.2% (n = 390,000). AID 588591, 2011; further: on the % scale 0 is the no-effect control and ±100 the full control effect
# Target sequence (Q9Y253 whole entry, looked up): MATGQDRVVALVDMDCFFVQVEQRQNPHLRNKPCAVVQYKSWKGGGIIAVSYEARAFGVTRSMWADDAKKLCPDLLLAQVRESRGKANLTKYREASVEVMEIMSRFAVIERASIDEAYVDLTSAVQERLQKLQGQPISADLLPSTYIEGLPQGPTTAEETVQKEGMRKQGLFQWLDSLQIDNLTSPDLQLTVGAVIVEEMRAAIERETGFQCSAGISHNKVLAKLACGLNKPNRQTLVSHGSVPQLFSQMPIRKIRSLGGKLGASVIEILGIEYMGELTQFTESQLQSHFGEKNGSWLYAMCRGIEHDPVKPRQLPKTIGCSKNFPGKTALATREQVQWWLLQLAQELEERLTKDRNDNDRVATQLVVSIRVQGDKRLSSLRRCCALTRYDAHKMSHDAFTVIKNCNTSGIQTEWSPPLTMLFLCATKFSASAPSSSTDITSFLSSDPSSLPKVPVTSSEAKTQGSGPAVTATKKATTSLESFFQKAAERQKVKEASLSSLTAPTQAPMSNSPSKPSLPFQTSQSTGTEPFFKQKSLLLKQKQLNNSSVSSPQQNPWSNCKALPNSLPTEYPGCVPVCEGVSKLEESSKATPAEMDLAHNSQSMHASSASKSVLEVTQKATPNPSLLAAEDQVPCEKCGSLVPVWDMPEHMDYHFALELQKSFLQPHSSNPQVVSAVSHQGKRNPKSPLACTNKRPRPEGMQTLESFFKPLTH
#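 Pol eta (10 nM) was preincubated with compounds for 15 min at room temperature, after which fluorescent replication substrate (50 nM final) was added to start the reaction. Fluorescence was read kinetically at 0 and 10 min.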
# FEN1 inh: qHTS Assay for the Inhibitors of Human Flap endonuclease 1 (FEN1) | Recombinant FEN1 flap cleavage, fluorescence, 15 min | Potency, µM (top dose mostly 114 µM), for inactives: at the top dose activity change, negative = inhibition, usual class: inhibitors | actives 0.35% (n = 390,000); further: on the % scale 0 is the no-effect control and ±100 the full control effect; nearly all actives have a fitted effect of over 65% in size
#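 Nuclease activity of 10 nM FEN1 was measured after 15 min of room-temperature exposure to titrated compounds, by adding 50 nM flap substrate and reading plates at 0 and 15 min.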
# TbPGK inh: qHTS for inhibitors of Phosphogylcerate Kinase: Hit Validation Screen; TbPGK coupled GAPDH assay, Kinase-Glo luminescence; shares compounds with Pol kappa inh-1; Potency, µM (top dose mostly 57.5 µM), inactives show at the highest dose activity change, negative = inhibition, usual class: inhibitors; actives 79% (n = 500); further: on the % scale 0 is the no-effect control and ±100 the full control effect; nearly all actives have a fitted effect of over 65% in size
# Pol iota confirm: qHTS for Inhibitors of Polymerase Iota: Confirmatory Assay for Cherry-picked Compounds. shares compounds with Pol kappa inh-1. Pol iota primer extension, TAMRA/BHQ fluorescence. Potency, µM, actives largely listed as inhibitors. actives 77% (n = 1,500). AID 720496, 2013
# Pol kappa inh-2: qHTS for Inhibitors of Polymerase Kappa: Confirmatory Assay for Cherry-picked Compounds | shares compounds with Pol eta inh-1 | purified Pol-kappa, fluorescent strand-displacement substrate | Potency, µM, actives largely listed as inhibitors | actives 76% (n = 920)
# Pol eta inh-2: qHTS for Inhibitors of Polymerase Eta: Confirmatory Assay for Cherry-picked Compounds; shares compounds with Pol eta inh-1; Pol eta primer extension, TAMRA/BHQ fluorescence, 10 min; Potency, µM, most hits filed as inhibitors; actives 64% (n = 2,600)
# The depositor's hits bear a star; ? = inconclusive; nt = no result shown; [ ] = dose if it differs, or a comment. Hits are enriched below; roughly 2.4% of the tested compounds scored in any of these assays. The call rests on the fitted dose curve; in most records, active means well fitted curve in the direction sought with a large enough effect; inconclusive means small, poorly fitted or top-dose-only effect, or another doubt; inactive means no such curve, though single readings can be large; an effect the other way counts as inactive or inconclusive. Potency means the concentration at half of the fitted maximal effect.
SMILES,WRN helicase inh,POLI inh,POLB inh,Pol kappa inh-1,Pol eta inh-1,FEN1 inh,Pol iota confirm,Pol eta inh-2,others
O=C1NC(=O)C2C3C=CC(C3)C12 (centres undefined),nt,nt,nt,0%[19.4 µM],nt,nt,nt,nt,
COc1ccccc1NC(=O)Cn1c(O)c(N=NC(=O)c2ccccc2O)c2ccccc21,-10%[11.6 µM],?,?,?,50µM*,?,?,nt,Pol kappa inh-2=?
COc1cccc(CNC(=O)c2cc3c(s2)-c2c(C)cccc2OC3)c1,nt,1%,-1%,-14%,-16%,-22%,nt,nt,
O=C(CN1C=NS(=O)(=O)c2ccc(C(F)(F)F)cc21)Nc1cccc(C(F)(F)F)c1,nt,-5%,?,-2%[60.1 µM],-8%,-1%,nt,nt,
C=CCn1c(SCC(=O)c2ccc(O)c(O)c2)nnc1-c1cccnc1,40µM*,7.1µM*,1.3µM*,28µM*,4µM*,?,34*,27*,TbPGK inh=3.7µM*
COCCOC(=O)c1[nH]c2c(c1C)C(=O)CC(c1ccco1)C2 (centres undefined),?,-79%,11µM*,22µM*,13µM*,?,42*,38*,
CCC(C)[C@H]1CNCCN1CC1(c2ccccc2)CC1 (some centres undefined),14%,?,nt,-5%,-6%,-6%,nt,nt,
O=C(Cc1csc(N2CCOCC2)n1)N/N=C/c1ccc(O)c(O)c1O,22µM*,?,?,?,?,?,15*,43*,
O=C(/C=C/c1ccco1)N(c1ccccn1)c1ccccn1,50µM*,?,3.5µM*,32µM*,8.9µM*,?,17*,24*,
Cc1ccc2cc(CN(Cc3ccco3)Cc3nnnn3Cc3ccco3)c(=O)[nH]c2c1,nt,18%,nt,1%,nt,-2%,nt,nt,
O=C(N/N=C/c1cccc(F)c1)c1cc(-c2ccco2)nc2ccccc12,56µM*,?,-102%,18µM*,2.2µM*,?,8.4*,13*,TbPGK inh=5.8µM*
Cc1ccc(S(=O)(=O)N2CCCCC2)cc1C(=O)Nc1ccc(S(=O)(=O)Nc2ncccn2)cc1,?,40µM*,?,79µM*,14µM*,?,42*,30*,
CCCC[C@@H]1CCCO[C@@](C(=O)NCCN2CCOCC2)(C(F)(F)F)C1,nt,-7%,nt,-2%,nt,0%,nt,nt,
Cc1nc2oc3c(NCC4CCCO4)ncnc3c2c2c1COC(C)(C)C2 (centres undefined),7%,30%,-25%,-3%,3%,-10%,nt,nt,
O=C1C=Cc2cccc3ccc(O)c1c23,15%,11%,nt,-6%,-13%,-8%,nt,nt,
Cc1cccc(-n2c(O)c(C=Nc3ccccc3-c3n[nH]c(=S)[nH]c3=O)c3ccccc3c2=O)n1,-2%,7%,-1%,-8%,-11%,-7%,nt,nt,
Cc1ccc(C=C2C(=O)c3ccccc3C2=O)o1,?,22µM*,14µM*,?,13µM*,-5%,47*,48*,Pol kappa inh-2=42*
CC(=O)NC(Cc1c[nH]c2ccccc12)C(=O)NCc1ccco1 (centres undefined),-8%,-7%,30%,0%,-7%,7%,nt,nt,
O=C1/C(=C/c2ccco2)CCc2ccccc21,0%,30%,?,-6%,-21%,0%,nt,nt,
O=C(Nc1ccc(S(=O)(=O)Nc2ncccn2)cc1)c1ccc(N2CCCC2=O)cc1,-31%[57.1 µM],?,?,-45%,45µM*,-5%,?,?,
Oc1cc2c(cc1O)[C@H]1c3ccc(O)c(O)c3OC[C@@]1(O)C2,45µM*,7.9µM*,nt,22µM*,14µM*,35µM*,38*,27*,Pol kappa inh-2=24*
C=C1CCN(C(CC(C)C)C(=O)NCc2ccc(Cl)cc2)S(=O)(=O)c2ccccc21 (centres undefined),nt,-11%,nt,-11%,nt,-15%,nt,nt,
